Compound activity as filed in PubChem BioAssay.
The sample as a whole holds a higher share of hits than the screen did.
Tb PYK inh = T. brucei pyruvate kinase inhibition; TbPYK enzyme, Kinase-Glo Plus ATP luminescence, 45 min; Potency, µM (doses to about 76.8 µM), inactives show at the highest dose activity, negative = inhibition, usual class: inhibitors; 410,000 compounds, 0.12% hits; note: potency is the fitted concentration of half-maximal effect; % is set by controls: 0 for no effect and ±100 for the full control effect; nearly all actives have a fitted effect of over 50% in size
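Screened from lowest to highest concentration, compounds were pinned into TbPYK/substrate mixtures, and ADP (130 uM final) was added. Plates sat at room temperature for 45 min prior to Kinase-Glo Plus detection by luminescence.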
LmPK inh = LmPK (Leishmania mexicana) enzyme inhibition. purified LmPK, Kinase-Glo ATP luminescence, 1 h. Potency, µM (highest dose often 57.5 µM), inactives show top-dose activity change, negative = inhibition, actives largely listed as inhibitors. 290,000 compounds, 0.37% hits. AID 1721; note: potency is the fitted concentration of half-maximal effect; % is set by controls: 0 for no effect and ±100 for the full control effect
Target sequence (Q27686 whole entry, looked up): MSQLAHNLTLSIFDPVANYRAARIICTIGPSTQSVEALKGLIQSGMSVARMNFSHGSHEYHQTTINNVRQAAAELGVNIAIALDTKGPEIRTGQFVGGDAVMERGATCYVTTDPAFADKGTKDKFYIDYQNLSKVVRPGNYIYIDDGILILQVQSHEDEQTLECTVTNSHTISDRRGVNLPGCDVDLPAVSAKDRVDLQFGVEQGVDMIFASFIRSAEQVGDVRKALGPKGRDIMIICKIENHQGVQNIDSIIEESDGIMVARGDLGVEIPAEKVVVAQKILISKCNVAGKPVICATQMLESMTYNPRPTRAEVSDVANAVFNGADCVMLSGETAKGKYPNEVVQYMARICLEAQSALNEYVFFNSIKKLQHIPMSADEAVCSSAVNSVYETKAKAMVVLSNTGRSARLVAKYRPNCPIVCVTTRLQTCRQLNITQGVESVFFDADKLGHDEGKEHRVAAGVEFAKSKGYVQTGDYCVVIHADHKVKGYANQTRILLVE
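ATP generated from ADP (0.1 mM) and PEP (0.5 mM) by 0.1 nM LmPK over 1 h at room temperature (pH 7.2 imidazole buffer) was detected by coupled luciferase luminescence. Values were normalized to uninhibited and no-enzyme wells.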
Shiga inhibitor = inhibitors of Shiga toxin in Vero cells; Vero cells, Shiga toxin protein synthesis inhibition reporter; inhibition, % at 38.7 µM; 290,000 compounds, 9.2% hits; AID 2315; in the data active = inhibition mostly above about 28%, no sharp cut-off; inactive = mostly below about 43%; note: 0% is about no effect
Cycloheximide cs = counter-screen for Shiga toxin inhibitors: cycloheximide protein synthesis inhibition; cell reporter, cycloheximide protein synthesis inhibition counterscreen; 300,000 compounds, 12% hits; max response, %; AID 2314; in the data active = max response mostly above about 13%, no sharp cut-off; inactive = mostly below about 14%; note: read at 38.3 µM for the half of the compounds with a filed dose; 0% is about no effect
FBPA Giardia inh = Giardia lamblia aldolase inhibition. 290,000 compounds, 0.71% hits. A8B2U2. Potency, µM (top dose mostly 59.6 µM), without a hit: at the highest dose activity, negative = inhibition, hits mostly inhibitors. purified Giardia FBPA; note: potency is the fitted concentration of half-maximal effect; % is set by controls: 0 for no effect and ±100 for the full control effect; nearly all actives have a fitted effect of over 55% in size
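40 nM FBPA preincubated 10 min at RT with compound (up to 57.5 uM final), then substrate plus GAPDH/TPI/NAD/arsenate coupling and diaphorase/resazurin added. Fluorescence read after 20 min at RT, 525/598 nm.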
Sm TGR block = blocks Schistosoma mansoni thioredoxin glutathione reductase. Q962Y6. AID 485364. 360,000 compounds, 3% hits. Potency, µM (top dose mostly 114 µM), for the others: top-dose activity change, negative = inhibition, most hits filed as inhibitors. purified TGR, DTNB reduction, TNB absorbance 405 nm; note: potency is the fitted concentration of half-maximal effect; % is set by controls: 0 for no effect and ±100 for the full control effect; nearly all actives have a fitted effect of over 60% in size
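First, TGR (20 nM dispensed) and NADPH were mixed with compound. Second, a 15 min room-temperature incubation followed. Third, further NADPH and then DTNB were added to start the reaction. Finally, TNB absorbance was monitored kinetically.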
* = called active by the depositor; ? = inconclusive; . = no result shown; [ ] = dose if it differs, or a comment. Unless noted, calls come from the whole dose curve; as a rule, active = well fitted curve in the direction sought with a large enough effect; inconclusive = small, poorly fitted or top-dose-only effect, or another doubt; inactive = no such curve, though single readings can be large; an effect the other way counts as inactive or inconclusive.

SMILES	Tb PYK inh	LmPK inh	Shiga inhibitor	Cycloheximide cs	FBPA Giardia inh	Sm TGR block
Cc1cccc(NCCNc2cccc(C)c2)c1	4%	-5%	25	18*	-1%	6%
Clc1cccc(OCc2nc(-c3ccncc3)n[nH]2)c1	0%	0%	7	5	1%	-1%
Cc1cc(C(=O)O/N=C(\N)c2ccc(C(C)(C)C)cc2)no1	-1%	1%	42*	33*	-1%	8%
Cc1ccc(O)c(NC(=O)c2cc(-c3ccccc3)on2)c1	7%	3%	.	66*	9%	69%
O=C(Nc1ccc(Cl)c(C(F)(F)F)c1)c1nc2ccccc2nc1N1CCCCC1	-7%	.	.	.	.	3%
C1CCN2C[C@@H]3C[C@@H](CN4CCCC[C@H]34)[C@H]2C1	8%[33.2 µM]	.	.	.	-25%[21.7 µM]	.
C/C(=N\Nc1ccccc1)c1cc2ccccc2oc1=O	1%	0%	25	19	1%	-10%
Cc1ccc(OC(=O)CSc2nnc(-c3ccc4c(c3)OCO4)o2)cc1	-3%	.	.	.	.	9%
COc1ccc2nc(-c3ccccc3)[nH]c2c1	-22%	16µM*	73*	57*	?	1%
CCC(=O)N1CCN(c2ccc(NC(=O)c3ccc4c(c3)OCO4)cc2)CC1	-2%	3%	-12	2	1%	2%
COc1ccc(/C=C2\SC(=O)N(CCNC(=O)CCS(=O)(=O)c3ccc(C)cc3)C2=O)cc1	-19%	-4%	110*	70*	3%	-8%
Cc1ccc(C(=O)NCC(c2ccc3c(c2)OCO3)N2CCOCC2)cc1C (configuration not stated)	1%	.	.	.	.	3%
CCCS(=O)(=O)c1nc(S(=O)(=O)c2ccc(C)cc2)c(NCc2ccccn2)s1	-15%	2%	-8	-3	5%	7.9µM*
O=C(c1ccco1)N1CCN(C(=O)c2ccc(CS(=O)c3ccc(Cl)cc3)o2)CC1 (configuration not stated)	-4%	-10%	-14	-13	.	40µM*
Cc1nc(Cl)sc1C(=O)Nc1ccccc1Cl	0%	4%	-8	12	8%	2%
CCc1nn(CC(=O)N2CCCCC2)c(=O)c2cc3occc3n12	2%	.	.	.	.	8%
COc1cc(Cn2c3ccc(NC(=O)NCCc4ccccc4)cc3c(=O)n2C)ccc1F	4%	.	.	.	.	.
CN1C=CC(=C2C=CN(C)C=C2)C=C1	.	.	3	1	-8%	.
Cc1nc2ccn(Cc3ccccc3)c(=O)c2cc1C(=O)Nc1ccc(F)cc1Cl	9%	.	.	.	.	5%
Cc1cc(C(=O)NCc2ccco2)no1	-8%	0%	59	7	0%	28%
Cc1ccc(CNC(=O)c2c(C)oc3nc(C)nc(N4CCOCC4)c23)cc1	-6%	.	.	.	.	12%
O=C1/C(=C/c2cccs2)SC(=S)N1CCC(=O)N1CCCCC1CCO (configuration not stated)	6%	4%	121*	39*	.	0%
N#C/C(=N\Nc1ccc(Br)cc1)C(=N)N1CCOCC1	1%	3%[11.5 µM]	107*	69*	?	-10%
O=C(COc1ncnc2ccccc12)c1ccc(Cl)cc1	2%	11%	79*	26*	0%	60%
O=[N+]([O-])c1ccc(/C=C2\CCC(C3=CCCC3)=C2N2CCOCC2)cc1	-17%	-6%	35	24*	-24%	32µM*
SMILES	Tb PYK inh	LmPK inh	Shiga inhibitor	Cycloheximide cs	FBPA Giardia inh	Sm TGR block
O=C1[C@@H](Oc2ccccc2)[C@@H](c2ccncc2)N1c1ccncc1	3%	.	.	.	.	.
CC1(C)Oc2ccc(NC(=O)c3ccco3)cc2O1	4%	-23%	91*	32*	.	12%
CCOc1ccccc1/C=C/c1cc(C(=O)O)c2ccccc2n1	-11%	2%	-6	2	-7%	-1%
C=CCN=C1CCCc2c1[nH]c1ccc(C)cc21	0%	-1%	50*	30*	-11%	0%
COc1cc(OC)c(OC)cc1/C=C1\SC(N2CCCCC2)=NC1=O	-8%	-2%	13	6	1%	-11%
Cc1cc(C(=O)CSc2nc3ccccc3[nH]2)c(C)n1Cc1ccco1	-1%	-1%	78*	84*	-7%	-3%
CCNC(=O)CC1C(=O)N(c2ccccc2)C(=O)N1Cc1ccc(OC)cc1 (configuration not stated)	-4%	-2%	-2	13*	2%	0%
CCCCNC(=O)Nc1nc2ccc(CC)cc2s1	-3%	4%	73*	34*	5%	3%
COc1ccc(Nc2oc(-c3ccc(Cl)cc3)nc2C#N)cc1	0%	1%	84*	30*	3%	-1%
O=C1N=C(N2CCN(c3ccccc3)CC2)S/C1=C\c1ccco1	-4%	-7%	35	22	?	22µM*
CC(=O)CC(=O)Nc1ccc2ccccc2c1	3%	-3%	33	24	-1%	-10%
C=CCn1c(=O)c2ccccc2n2c(SCC(=O)NC)nnc12	3%	-1%	-5	11	-14%	1%
CCN(C(=O)C1CCC(CNS(=O)(=O)c2cccc3nsnc23)CC1)c1ccccc1 (configuration not stated)	1%	.	.	.	.	4%
COC(=O)c1ccc(NC(=O)CCCC(=O)OCC(=O)c2ccc(Cl)cc2)cc1	3%	.	.	.	.	13%
Cc1ccc(S(=O)(=O)NC(=S)c2ccccc2)cc1	-6%	.	.	.	.	.
COc1cc2c(cc1NC(=O)COc1ccccc1OC)oc1ccccc12	?	4%	36	5	2%	2%
COC(=O)c1ccccc1NC(=O)COC(=O)c1ccco1	6%	1%	2	-5	-3%	-22%
CC(=O)c1oc2ccccc2c1N	0%	3%	-2	0	7%	-33%
COC(=O)Cn1cc(/C=N/NC(=O)c2ccc(C#N)cc2F)c2ccccc21	-2%	-1%	-6	-1	3%	9%
Cc1ccc(NC(=O)c2sc(Cl)nc2-c2ccccc2)cc1C	5%	9%	-22	-3	2%	-5%
Cc1c(C(=O)N2CCOCC2)sc2nc(-c3ccccc3)cn12	-5%	-18%	43*	21*	2%	6%
COc1cc(NC(=O)c2ccccc2Cl)ccc1NC(=O)c1cccs1	-1%	7%	105*	46*	-5%	16%
C/C(=N\NC(=O)c1ccccc1[N+](=O)[O-])c1ccc(Br)s1	-4%	6%	-6	-4	2%	3%
C/C(=N\Nc1cc(N2CCOCC2)ncn1)c1ccccc1	2%	2%	30*	28*	12%	-21%
